The source of these data is PubChem BioAssay (NCATS).

Molecules are shown by their SMILES. Several values for one entry are separate records, joined by “and”; a condition that tells them apart may be missing. Identical values can stand only once. Inconclusive results are not listed. A structure can be active in one record and inactive in another. Activity calls are given as the source filed them. Unless noted, the call rests on the fitted dose curve; in most records, active means well fitted curve in the direction sought with a large enough effect; inconclusive means small, poorly fitted or top-dose-only effect, or another doubt; inactive means no such curve, though single readings can be large; an effect the other way counts as inactive or inconclusive.

Assay [1] in a line: Primary qHTS for inhibitors of nuclear receptor binding SET domain protein 2 (NSD2) in an RCH-ACV wild type WT cells (2C) (AID 1645877). Further: nearly all actives have a fitted effect of over 70% in size. Further: potency means the concentration at half of the fitted maximal effect. Background: qHTS replaces the single test concentration by a dilution series.
Assay [2] can be described thus: NCATS anti-infectives library activity on HEK293 viability as a counter-qHTS vs the C. elegans viability qHTS (AID 1745854). Further: on the % scale 0 is the no-effect control and ±100 the full control effect. The method, boiled down: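 Compounds were acoustically plated (several concentrations, 1:5, final up to 41.7 uM), then 1500 HEK293 cells added per well and incubated 24 hr at 37C, 5% CO2. CellTiter-Glo was added and luminescence read after 10 min.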

Assay [3] deals with Glutathione peroxidase 1 (Homo sapiens) (UniProt P07203). The experiment in a line: Primary qHTS Assay for Inhibitors of Recombinant Selenoprotein Glutathione Peroxidase 1 (GPX1) (AID 1845191). Further: nearly all actives have a fitted effect of over 65% in size. Further: potency means the concentration at half of the fitted maximal effect. Summed up: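 10 nM GPX1 + cpd, 30 min RT; start w/ 1 mM GSH, 0.5 mM cumene hydroperoxide, 0.5 mM NADPH, 100 nM GR, 0.01% BSA; buffer 50 mM Tris-HCl pH 7.5, 2 mM EDTA, 150 mM NaCl; Fl 340/450, 0 & 15 min.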
Glutathione peroxidase 1 (Homo sapiens), sequence (P07203 whole entry, looked up): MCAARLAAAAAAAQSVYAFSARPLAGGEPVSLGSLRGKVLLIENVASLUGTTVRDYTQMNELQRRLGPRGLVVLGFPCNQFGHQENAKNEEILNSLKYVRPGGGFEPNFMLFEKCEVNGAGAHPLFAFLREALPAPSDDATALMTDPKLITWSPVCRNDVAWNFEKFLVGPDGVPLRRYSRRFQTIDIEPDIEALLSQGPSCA

In assay [4] the target is Phospholipid hydroperoxide glutathione peroxidase GPX4 (Homo sapiens) (UniProt P36969). The experiment in a line: Primary qHTS Assay for Inhibitors of Recombinant Selenoprotein Glutathione Peroxidase 4 (GPX4) (AID 1845192). Further: nearly all actives have a fitted effect of over 65% in size. Further: potency means the concentration at half of the fitted maximal effect. On activity change, negative = inhibition: on the % scale 0 is the no-effect control and ±100 the full control effect. The method, boiled down:
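NADPH consumption, followed by fluorescence at 340/450 nm between 0 and 15 min, reports GPX4 activity via coupled glutathione reductase (100 nM). Enzyme 200 nM was pre-exposed to compound 30 min; 0.5 mM cumene hydroperoxide and 1 mM GSH served as substrates.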

The target of assay [5] is Catechol O-methyltransferase (Homo sapiens) (UniProt P21964). The experiment in a line: Confirmatory Screen for Target Class Profiling of Small Molecule Inhibitors of Methyltransferases (AID 1745852; calls by dose curve; further: potency means the concentration at half of the fitted maximal effect; on activity change, negative = inhibition: on the % scale 0 is the no-effect control and ±100 the full control effect). As to conditions: MTase-Glo luminescence, SAH detection, recombinant enzyme; measured here: COMT max response; stronger effect = lower value.
Catechol O-methyltransferase (Homo sapiens), sequence (P21964 whole entry, looked up): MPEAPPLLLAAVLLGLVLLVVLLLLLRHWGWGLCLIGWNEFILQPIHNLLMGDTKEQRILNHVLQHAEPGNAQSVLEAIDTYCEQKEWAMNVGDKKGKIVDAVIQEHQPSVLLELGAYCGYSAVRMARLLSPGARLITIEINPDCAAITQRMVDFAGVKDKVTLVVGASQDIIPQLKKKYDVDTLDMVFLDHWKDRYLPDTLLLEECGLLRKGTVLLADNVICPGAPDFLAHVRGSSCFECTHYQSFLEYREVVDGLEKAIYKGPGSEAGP
Assay [6] addresses Guanidinoacetate N-methyltransferase (Homo sapiens) (UniProt Q14353). The assay is described as above. As to conditions: MTase-Glo luminescence, SAH detection, recombinant enzyme; activity change, negative = inhibition: at 57.3 µM (top of the series) unless noted.
Assay [7] concerns the target Nicotinamide N-methyltransferase (Homo sapiens) (UniProt P40261). The description is as above. The conditions noted are these: MTase-Glo luminescence, SAH detection, recombinant enzyme; measured here: NNMT max response; stronger effect = lower value.
Assay [8] has as its target Phenylethanolamine N-methyltransferase (Homo sapiens) (UniProt P11086). The assay is described as above. The conditions noted are these: MTase-Glo luminescence, SAH detection, recombinant enzyme; measured here: PNMT max response; stronger effect = lower value.
In assay [9] the target is Luciferin 4-monooxygenase (Photinus pyralis) (UniProt P08659). In words: Primary firefly luciferase (FLuc) qHTS assay for identification of artifact compounds. (AID 1845220). Further: nearly all actives have a fitted effect of over 60% in size. Further: potency means the concentration at half of the fitted maximal effect.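 On activity change, negative = inhibition: plate controls were DMSO vehicle for no effect and no enzyme for full effect.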 Summed up:
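FLuc 10 nM; luciferin 10 uM; ATP 10 uM; Tris-acetate pH 7.6, Mg-acetate 10 mM; 15 min RT preincubation; 5 min reaction; luminescence.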

A short description of assay [10]: NCATS anti-infectives library activity on the primary C. elegans qHTS viability assay (AID 1745855; calls by dose curve; further: potency means the concentration at half of the fitted maximal effect). The method, boiled down: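 Viability read-out is GFP fluorescence of PE254-GFP-FLuc C. elegans, measured by laser cytometry (488 nm) at day 0, 3 and 7. Ten L1 worms per well were incubated 7 days at 21 °C with compounds and bacterial capsules in S medium.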
In assay [11] the target is Metallo-beta-lactamase type 2 (Klebsiella pneumoniae) (UniProt C7C422). The experiment in a line: qHTS to identify inhibitors of the New Delhi Metallo-beta-lactamase (NDM): assay validation screen against the NCATS LOPAC Collection (AID 1794843).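 Further: nitrocefin turnover by NDM-1 measured as 485 nm absorbance at plateau; on the % scale 0 is the no-effect control and ±100 the full control effect.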 The method, boiled down: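 Nitrocefin hydrolysis (50 uM substrate stock) by NDM-1, 2 nM final, was followed by 485 nm absorbance after compound preincubation; buffer was 50 mM HEPES pH 7.0, 1 uM ZnSO4, 0.01% Tween20.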
Metallo-beta-lactamase type 2 (Klebsiella pneumoniae), sequence (C7C422 whole entry, looked up): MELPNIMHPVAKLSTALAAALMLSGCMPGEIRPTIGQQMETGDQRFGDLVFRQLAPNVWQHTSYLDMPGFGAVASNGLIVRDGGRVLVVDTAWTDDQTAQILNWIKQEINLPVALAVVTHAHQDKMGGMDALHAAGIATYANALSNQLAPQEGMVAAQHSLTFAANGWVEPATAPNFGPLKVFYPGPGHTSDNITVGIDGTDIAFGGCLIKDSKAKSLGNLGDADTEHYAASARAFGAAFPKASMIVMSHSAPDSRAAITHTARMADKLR

Phospholipid hydroperoxide glutathione peroxidase GPX4 (Homo sapiens), sequence (P36969 whole entry, looked up): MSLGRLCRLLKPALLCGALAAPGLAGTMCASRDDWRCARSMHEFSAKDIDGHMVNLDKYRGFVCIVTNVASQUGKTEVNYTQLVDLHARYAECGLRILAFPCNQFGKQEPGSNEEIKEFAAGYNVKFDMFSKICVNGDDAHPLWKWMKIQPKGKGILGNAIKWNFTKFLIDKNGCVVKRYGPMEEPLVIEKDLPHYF
Nicotinamide N-methyltransferase (Homo sapiens), sequence (P40261 whole entry, looked up): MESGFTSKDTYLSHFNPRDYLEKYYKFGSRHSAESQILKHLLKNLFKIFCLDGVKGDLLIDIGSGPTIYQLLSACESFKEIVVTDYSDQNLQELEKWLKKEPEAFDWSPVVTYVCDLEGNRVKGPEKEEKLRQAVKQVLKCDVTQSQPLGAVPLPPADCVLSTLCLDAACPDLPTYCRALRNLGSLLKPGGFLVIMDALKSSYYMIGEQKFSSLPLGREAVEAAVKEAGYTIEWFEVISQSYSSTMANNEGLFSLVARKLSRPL
Phenylethanolamine N-methyltransferase (Homo sapiens), sequence (P11086 whole entry, looked up): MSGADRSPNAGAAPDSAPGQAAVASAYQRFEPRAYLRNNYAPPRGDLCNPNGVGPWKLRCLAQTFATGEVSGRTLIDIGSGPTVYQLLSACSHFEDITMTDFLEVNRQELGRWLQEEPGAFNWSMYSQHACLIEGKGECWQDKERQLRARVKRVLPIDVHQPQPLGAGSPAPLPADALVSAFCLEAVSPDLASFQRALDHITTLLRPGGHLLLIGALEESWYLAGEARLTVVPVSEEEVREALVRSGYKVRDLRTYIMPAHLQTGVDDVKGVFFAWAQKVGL

As to `O=C(Nc1c(Cl)cncc1Cl)c1ccc(OC(F)F)c(OCC2CC2)c1`, the Potency result in assay [1], in [3] and in assay [4] was “inactive” each time. For the same compound, the outcome in [2] is “inactive”.
Consider `CC1(C)CCC(CN2CCN(c3ccc(C(=O)NS(=O)(=O)c4ccc(NCC5CCOCC5)c([N+](=O)[O-])c4)c(Oc4cnc5[nH]ccc5c4)c3)CC2)=C(c2ccc(Cl)cc2)C1`, for which the Potency was 12.6 µM (active) and inactive in [1]; “inactive and 6.4 µM (active)” in assay [3]; “inactive and 3.16 µM (active)” in assay [4]. Further, the activity is -3.58% in assay [5], -11.4% in assay [7] and -21.8% in assay [8]. The activity change, negative = inhibition in [6] came out at 1.26% [at 29.8 µM]. For the same compound, the Potency result in assay [9] was “inactive”.
`CC(C)=CC[C@@H](O)C1=CC(=O)c2c(O)ccc(O)c2C1=O`: the Potency in assay [1] is 20.9 µM (active); in assay [10], 16.3 µM (active); in assay [4] it was 16.1 µM (active).
For `O=C1NCC2(CCN(CCc3ccccc3)CC2)O1`, the Potency entry in [1], in [11], in assay [3] and in [4] was “inactive” each time.
As to `C[N+](C)(C)CCCCCC[N+](C)(C)C`, the Potency entry in [1], in assay [11], in [3] and in assay [4] was “inactive” each time.
`COc1cccc(-c2cc(=O)c3ccccc3o2)c1N`: the Potency result in assay [1], in assay [11], in [3] and in [4] was “inactive” throughout.
In the case of `CCCCC1C(=O)N(c2ccccc2)N(c2ccccc2)C1=O`, the Potency entry in [1], in assay [11], in [3] and in assay [4] was “inactive” throughout.
For `COc1ccc(-c2nc(N3CCOCC3)c3sc(CN(C)c4ncc(C(=O)NO)cn4)cc3n2)cn1`, the Potency in assay [1] was 8.2 nM (active) and 33.2 nM (active); in assay [10], 14.5 µM (active). For the same compound, the Potency result in [3] and in assay [4] was “inactive” throughout.
`COc1cccc2c1CCCC2CCCN1CCN(C2CCCCC2)CC1` (stereo not drawn): the Potency in [1] was 20.9 µM (active). The Potency entry in [10], in [3] and in assay [4] was “inactive” throughout.
With `CC(=O)N(C)C1(c2ccccc2)CCN(CCC[C@]2(c3ccc(Cl)c(Cl)c3)CCCN(C(=O)c3ccccc3)C2)CC1`, the Potency in [1] was 5.78 µM (active). Besides, the activity in assay [5] was -5.14%; in assay [7], -62.2%; in assay [8], -6.52%. Besides, the activity change, negative = inhibition in [6] stood at 0%. Also, the Potency entry in assay [3], in assay [4] and in assay [9] was “inactive” in each case.
For `COc1cc(N2CCC(N3CCN(C)CC3)CC2)ccc1Nc1ncc(Cl)c(Nc2ccccc2S(=O)(=O)C(C)C)n1`, the Potency in [1] is 649 nM (active) and 1.48 µM (active); in assay [6], 27.1 µM (active). For the same compound, the activity was -29.5% in [5], -19% in assay [7] and -27.6% in assay [8]. Moreover, the Potency entry in assay [3], in assay [4] and in assay [9] was “inactive” in each case.
For `CC(=O)CCCCn1c(=O)c2c(ncn2C)n(C)c1=O`, the Potency result in assay [1], in [11], in [3], in [4] and in assay [9] was “inactive” throughout. Besides, the outcome in assay [2] is “inactive”.
As to `CCS(=O)(=O)N1CC(CC#N)(n2cc(-c3ncnc4[nH]ccc34)cn2)C1`, the Potency in assay [1] was 16.6 µM (active); in [4] it was 16.1 µM (active). For the same compound, the outcome in [2] is “inactive”. In addition, the Potency entry in assay [9] is “inactive”.
As to `CC(=O)c1ccc(S(=O)(=O)NC(=O)NC2CCCCC2)cc1`, the Potency entry in [1], in assay [11], in assay [3] and in assay [4] was “inactive” throughout.
Regarding `Cc1ccc(C(=O)Nc2cccc(C(F)(F)F)c2)cc1Nc1nc(-c2cccnc2)nc2c1cnn2C`, the Potency result in assay [1], in assay [3] and in assay [4] was “inactive” throughout.
As to `CC(C)(C)COc1ccc(-n2cc(C(=O)O)cn2)cc1C#N`, the Potency result in assay [1], in assay [3] and in assay [4] was “inactive” each time.
`CC(=O)Nc1ccc([C@H](C)C(=O)Nc2ncc(C(C)C)s2)cc1`: in assay [1], the Potency was 2.35 µM (active). Further, the Potency result in assay [3], in assay [4] and in assay [9] was “inactive” throughout.
Consider `O=C(Nc1cc(Cl)cc2c1[nH]c1cnccc12)c1cccnc1`, for which the Potency entry in [1], in [3] and in [4] was “inactive” throughout.
With `CC(C)(C)Cn1c(N)nc2ccc(-c3[nH]c(C(C)(C)C)nc3-c3ccc(F)cc3)nc21`, the Potency in [1] is 2.58 µM (active) and 16.6 µM (active); in [3], 16.1 µM (active); in assay [4], “inactive and 9.04 µM (active)”. For the same compound, in assay [9], the Potency result was “inactive”.
With `COc1cccc([C@@H](C)NCCCc2ccccc2Cl)c1`, the Potency in assay [1] was 18.6 µM (active). The Potency entry in assay [3] and in [4] was “inactive” each time.
As to `COc1cc2c(cc1OC)CN(CCc1ccc(NC(=O)c3cc(OC)c(OC)cc3NC(=O)c3cnc4ccccc4c3)cc1)CC2`, the Potency result in [1], in assay [3], in [4] and in [9] was “inactive” throughout.
As to `O=C(O)c1ccccc1C(=O)Nc1ccc(-c2ccccc2)cc1`, the Potency result in assay [1], in assay [3] and in assay [4] was “inactive” throughout. Moreover, in [9], the Potency was 23.9 µM (active).
`CC(C(=O)O)c1ccc(-c2ccccc2)c(F)c1` (stereo not drawn): the Potency entry in [1], in assay [3] and in assay [4] was “inactive” in each case.
`COc1cc2ncnc(-n3nc(-c4ccccn4)nc3N)c2cc1OC`: the Potency in assay [1] is 2.52 µM (active). The Potency entry in assay [3], in [4] and in assay [9] was “inactive” throughout.
On to `CC(C)OC(=O)C(C)(C)Oc1ccc(C(=O)c2ccc(Cl)cc2)cc1`, for which the Potency entry in assay [1], in assay [3] and in assay [4] was “inactive” throughout.
Turning to `Clc1cc(Cl)cc(CNc2ncncc2-c2ccc3c(c2)OCO3)c1`, in [1], the Potency is 11.8 µM (active). Besides, the Potency entry in assay [3] and in [4] was “inactive” each time.
As for `c1ccc2c(-c3cnn4cc(-c5ccc(N6CCNCC6)cc5)cnc34)ccnc2c1`, in assay [1], the Potency was 2.09 µM (active). In addition, the Potency result in assay [3] and in [4] was “inactive” each time.
As for `CC(C)[C@H](CO)Nc1nc(Nc2ccc(C(=O)O)c(Cl)c2)c2ncn(C(C)C)c2n1`, the Potency entry in assay [1], in assay [3], in assay [4] and in [9] was “inactive” throughout.
`COc1ccc2cccc(CCNC(C)=O)c2c1`: the Potency result in [1], in assay [3] and in [4] was “inactive” in each case.
As for `O=C(O)c1cc(-c2ccccc2)nc2ccccc12`, the Potency entry in assay [1], in assay [3] and in [4] was “inactive” in each case.
For `NC(CO)(CO)CCc1ccc(Sc2cccc(OCc3ccccc3)c2)cc1Cl`, the Potency in assay [1] was 7.42 µM (active). In addition, the Potency entry in assay [3] and in [4] was “inactive” in each case.
For the compound `Cc1ccccc1C(C(=O)NC1CCCCC1)N(C(=O)Cn1ccnc1C)c1cccc(F)c1` (stereo not drawn), the Potency entry in assay [1], in assay [3], in assay [4] and in assay [9] was “inactive” each time.
With `c1cc(-c2sc(-c3ccncc3)c(-c3ccncc3)c2-c2ccncc2)ccn1`, the Potency entry in assay [1], in assay [3] and in assay [4] was “inactive” in each case.
